# Reference: PubChem BioAssay (Tox21)
# Where “and” joins values, the source holds several entries; their conditions need not be identical. Identical values can stand only once. Results filed as inconclusive are left out. Entries that show only a call come without a potency. The source holds several records for some structures; these can differ, active in one and inactive in another. Calls of active or inactive are those of the source. Unless noted, calls come from the whole dose curve; as a rule, active = well fitted curve in the direction sought with a large enough effect in the repeat runs; inconclusive = weak or mixed curves; inactive = no such curve, though single readings can be large; an effect the other way counts as inactive or inconclusive.
# Experiments:
# [1] = qHTS assay to identify small molecule agonists of the peroxisome proliferator-activated receptor delta (PPARd) signaling pathway - cell viability counter screen (AID 743211); note: nearly all actives have a fitted effect of over 55% in size; note: potency is the fitted concentration of half-maximal effect
# Procedure, shortened: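 Viability was measured as CellTiter-Glo luminescence (30 min, room temperature) in the same wells as the beta-lactamase readout. GeneBLAzer PPARd UAS-bla HEK293H cells received compound after 5 h plating and were incubated 17 h at 37 C.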
# [2] = target: Peroxisome proliferator-activated receptor delta (Homo sapiens) (UniProt Q03181); experiment: qHTS assay to identify small molecule agonists of the peroxisome proliferator-activated receptor delta (PPARd) signaling pathway (AID 743212; calls by dose curve)
# Procedure, shortened: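 HEK293H UAS-bla reporter cells, human PPARd system; compounds delivered in DMSO after 5 h plating, then at 37 C. Beta-lactamase FRET read, 2 h RT substrate step.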
# [3] = qHTS assay to identify small molecule antagonists of the peroxisome proliferator-activated receptor delta (PPARd) signaling pathway - cell viability counter screen (AID 743213); note: nearly all actives have a fitted effect of over 50% in size; note: potency is the fitted concentration of half-maximal effect
# Procedure, shortened: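 Viability counter-screen, qHTS format: PPARd-bla HEK293H, L165041 300 nM final, 17 h compound exposure at 37 C, CellTiter-Glo luminescence after 30 min RT.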
# [4] = target: Peroxisome proliferator-activated receptor delta (Homo sapiens) (UniProt Q03181); experiment: qHTS assay to identify small molecule antagonists of the peroxisome proliferator-activated receptor delta (PPARd) signaling pathway (AID 743215; active = well fitted inhibition curve with a large enough effect in the signal ratio in the repeat runs, not every such curve was filed as active; the % refers to the signal ratio;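 note: cells stimulated with agonist L165041 at 300 nM final during compound exposure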; note: potency is the fitted concentration of half-maximal effect)
# Procedure, shortened: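 Inhibition of L165041-driven (300 nM final) PPARd signaling is scored in HEK293H UAS-bla cells. Exposure lasts 17 h at 37 C; beta-lactamase activity is then read by FRET substrate fluorescence after 2 h at room temperature.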
# [5] = target: Bile acid receptor (Homo sapiens) (UniProt Q96RI1); experiment: qHTS assay to identify small molecule antagonists of the farnesoid-X-receptor (FXR) signaling pathway (AID 743217; active = well fitted inhibition curve with a large enough effect in the signal ratio in the repeat runs, not every such curve was filed as active; the % refers to the signal ratio; note: potency is the fitted concentration of half-maximal effect)
# Procedure, shortened: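 Antagonist mode against 50 uM (final) chenodeoxycholic acid stimulation in FXR-bla HEK 293T cells, 16 h at 37 °C. Inhibition detected as reduced beta-lactamase activity via LiveBLAzer B/G FRET fluorescence after 2 h at room temperature.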
# [6] = target: Bile acid receptor (Homo sapiens) (UniProt Q96RI1); experiment: qHTS assay to identify small molecule agonists of the farnesoid-X-receptor (FXR) signaling pathway (AID 743220; active = well fitted activation curve with a large enough effect in the signal ratio in the repeat runs, not every such curve was filed as active; the % refers to the signal ratio)
# Procedure, shortened: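 Beta-lactamase reporter under UAS control in GeneBLAzer FXR HEK 293T cells (5000/well) measured with LiveBLAzer FRET substrate after 2 h at room temperature. Compound exposure lasted 16 h at 37C.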
# [7] = qHTS assay to identify small molecule antagonists of the farnesoid-X-receptor (FXR) signaling pathway - cell viability counter screen (AID 743221; active = well fitted cell-killing curve with a large enough effect in the repeat runs, not every such curve was filed as active; note: nearly all actives have a fitted effect of over 50% in size; note: potency is the fitted concentration of half-maximal effect)
# Procedure, shortened: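 Cytotoxicity counter screen run in the FXR-bla reporter wells: HEK 293T cells exposed to compound with 50 uM (final) chenodeoxycholic acid for 16 h, 37 C, then viability measured by CellTiter-Glo luminescence after 30 min, room temperature.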
# [8] = target: Vitamin D3 receptor (Homo sapiens) (UniProt P11473); experiment: qHTS assay to identify small molecule agonists of the vitamin D receptor (VDR) signaling pathway (AID 743222; calls by dose curve)
# Procedure, shortened: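 Quantitative HTS agonist-mode screen: compounds in DMSO were pin-transferred onto VDR-bla cells and incubated 16 h at 37C, 5% CO2. Reporter activity was detected with LiveBLAzer B/G FRET substrate after 2 h at room temperature.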
# [9] = qHTS assay to identify small molecule agonists of the farnesoid-X-receptor (FXR) signaling pathway - cell viability counter screen (AID 743218); note: nearly all actives have a fitted effect of over 45% in size; note: potency is the fitted concentration of half-maximal effect
# Procedure, shortened: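 Cytotoxicity counter-screen run in parallel, same wells: FXR-UAS-bla HEK 293T cells dosed 16 h at 37 C, viability read by CellTiter-Glo luminescence after 30 min at room temperature.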
# [10] = target: Vitamin D3 receptor (Homo sapiens) (UniProt P11473); experiment: qHTS assay to identify small molecule antagonists of the vitamin D receptor (VDR) signaling pathway (AID 743223; active = well fitted inhibition curve with a large enough effect in the signal ratio in the repeat runs, not every such curve was filed as active; the % refers to the signal ratio)
# Procedure, shortened: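 Antagonist mode: compound added to VDR-bla cells alongside agonist 1alpha,25-dihydroxyvitamin D3 (3 nM final), incubation 16 h at 37C. Read-out is LiveBLAzer FRET fluorescence, 2 h at room temperature.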
# Peroxisome proliferator-activated receptor delta (Homo sapiens), sequence (Q03181 whole entry, looked up): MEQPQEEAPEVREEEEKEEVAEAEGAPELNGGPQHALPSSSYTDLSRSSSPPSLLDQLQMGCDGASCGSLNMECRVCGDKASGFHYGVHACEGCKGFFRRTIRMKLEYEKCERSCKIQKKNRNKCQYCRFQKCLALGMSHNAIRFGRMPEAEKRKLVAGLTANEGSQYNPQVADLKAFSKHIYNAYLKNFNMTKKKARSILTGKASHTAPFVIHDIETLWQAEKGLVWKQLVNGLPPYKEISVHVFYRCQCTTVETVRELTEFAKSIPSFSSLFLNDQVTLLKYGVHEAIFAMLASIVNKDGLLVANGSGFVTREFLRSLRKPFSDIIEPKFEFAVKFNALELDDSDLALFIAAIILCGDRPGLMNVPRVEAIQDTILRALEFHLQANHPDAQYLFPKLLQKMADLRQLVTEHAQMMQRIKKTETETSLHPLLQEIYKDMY
# Bile acid receptor (Homo sapiens), sequence (Q96RI1 whole entry, looked up): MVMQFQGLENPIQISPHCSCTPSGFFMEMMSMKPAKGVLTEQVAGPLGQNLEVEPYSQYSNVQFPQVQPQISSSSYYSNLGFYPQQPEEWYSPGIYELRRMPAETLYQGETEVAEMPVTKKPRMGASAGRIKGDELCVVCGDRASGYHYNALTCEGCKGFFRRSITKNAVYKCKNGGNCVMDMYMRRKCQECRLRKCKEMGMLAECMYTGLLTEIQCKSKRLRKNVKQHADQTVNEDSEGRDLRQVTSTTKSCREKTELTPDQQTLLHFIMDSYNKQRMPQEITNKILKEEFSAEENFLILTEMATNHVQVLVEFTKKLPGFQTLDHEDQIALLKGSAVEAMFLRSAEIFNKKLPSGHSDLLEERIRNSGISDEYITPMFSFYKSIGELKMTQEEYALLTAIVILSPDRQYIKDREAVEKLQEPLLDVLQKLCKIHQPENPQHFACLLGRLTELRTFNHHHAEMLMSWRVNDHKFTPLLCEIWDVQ
# Vitamin D3 receptor (Homo sapiens), sequence (P11473 whole entry, looked up): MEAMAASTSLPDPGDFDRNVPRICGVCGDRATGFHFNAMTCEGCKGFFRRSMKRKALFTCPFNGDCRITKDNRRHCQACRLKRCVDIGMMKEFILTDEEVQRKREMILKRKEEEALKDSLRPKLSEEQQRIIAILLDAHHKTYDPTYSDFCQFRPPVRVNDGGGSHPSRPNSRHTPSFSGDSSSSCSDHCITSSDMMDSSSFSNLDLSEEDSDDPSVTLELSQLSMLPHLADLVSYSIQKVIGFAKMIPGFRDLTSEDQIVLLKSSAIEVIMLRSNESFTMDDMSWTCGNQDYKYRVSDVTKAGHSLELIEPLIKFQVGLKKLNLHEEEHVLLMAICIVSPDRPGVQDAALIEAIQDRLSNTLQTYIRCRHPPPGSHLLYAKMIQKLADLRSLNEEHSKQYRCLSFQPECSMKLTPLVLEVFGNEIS
SMILES,Potency [1],Potency [2],Potency [3],Potency [4],Potency [5],outcome [6],Potency [7],outcome [8],Potency [9],outcome [10]
COP(=S)(OC)Oc1ccc([N+](=O)[O-])cc1,inactive,inactive,inactive,inactive,inactive,inactive,inactive,inactive,–,–
COP(=O)(OC)OC,inactive,inactive,inactive,inactive,inactive,inactive,inactive,inactive,inactive,inactive
CCN(CC)N=O,inactive,inactive,inactive,inactive,inactive,inactive,inactive,inactive,inactive,inactive
CC(C)(OOC(C)(C)c1ccccc1)c1ccccc1,inactive,inactive,inactive,inactive,inactive,inactive,inactive,inactive,–,inactive
C#CCOS(=O)OC1CCCCC1Oc1ccc(C(C)(C)C)cc1 (configuration not stated),inactive and 24.5 µM (active),inactive,inactive,inactive,inactive,inactive,inactive,–,inactive,–
CCC(CC)Nc1c([N+](=O)[O-])cc(C)c(C)c1[N+](=O)[O-],inactive,inactive,inactive,inactive,inactive,inactive,inactive,inactive,inactive,inactive
Nc1c(Cl)cc([N+](=O)[O-])cc1Cl,inactive,inactive,inactive and 4.36 µM (active),inactive,inactive,inactive,inactive and 4.36 µM (active),–,2.75 µM (active),inactive
c1ccc(NNc2ccccc2)cc1,inactive,inactive,inactive,inactive,inactive,inactive,inactive,inactive,inactive,inactive
N[C@@H](Cc1ccc(N(CCCl)CCCl)cc1)C(=O)O,inactive,inactive,inactive,inactive,inactive,inactive,inactive,–,inactive,–
CCCCCCCCOC(=O)c1ccccc1C(=O)OCCCCCCCC,inactive,inactive,inactive,inactive,inactive,inactive,inactive,inactive,inactive,inactive
Nc1cccnc1,inactive,inactive,inactive,inactive,inactive,inactive,inactive,–,inactive,–
CCN(N=O)C(N)=O,inactive,inactive,inactive,inactive,inactive,inactive,inactive,–,inactive,inactive
NC(=S)Nc1ccccc1,inactive,inactive,inactive,inactive,inactive,inactive,inactive,–,inactive,inactive
CCC(=O)O[C@H]1CC[C@H]2[C@@H]3CCC4=CC(=O)CC[C@]4(C)[C@H]3CC[C@]12C,49 µM (active) and inactive,inactive,inactive,inactive,–,–,inactive,–,54.9 µM (active) and inactive,–
C#C[C@]1(O)CC[C@H]2[C@@H]3CCC4=CC(=O)CC[C@]4(C)[C@H]3CC[C@@]21C,inactive,inactive,inactive,inactive,inactive,inactive,inactive,–,inactive,–
CCCCCCCCC(=O)NCc1ccc(O)c(OC)c1,inactive,inactive,inactive,inactive,–,–,inactive,inactive,inactive,inactive
c1nc[nH]n1,inactive,inactive,inactive,inactive,inactive,inactive,inactive,inactive,inactive,inactive
COP(=S)(OC)Oc1cc(Cl)c(Cl)cc1Cl,inactive,inactive,inactive,inactive,–,–,inactive,–,inactive,–
NCc1cccnc1,inactive,inactive,inactive,inactive,inactive,inactive,inactive,inactive,inactive,inactive
Oc1ccc(-c2ccccc2)cc1,inactive,inactive,inactive,inactive,inactive,inactive,inactive,–,inactive,inactive
Cc1ccc(OP(=O)(Oc2ccc(C)cc2)Oc2ccc(C)cc2)cc1,inactive,inactive,inactive,inactive,–,–,inactive,inactive,inactive,inactive
ClC1C(Cl)C(Cl)C(Cl)C(Cl)C1Cl (configuration not stated),inactive,inactive,inactive,inactive,inactive,inactive,inactive,–,inactive,–
O=P(O)(O)CCCl,inactive,inactive,inactive,inactive,inactive,inactive,inactive,–,inactive,inactive
Clc1nc(Cl)nc(Cl)n1,inactive,inactive,inactive,inactive,–,–,inactive,inactive,inactive,inactive
CC(C)C(=O)OCC(C)(C)C(OC(=O)C(C)C)C(C)C (configuration not stated),inactive,inactive,inactive,inactive,–,–,inactive,inactive,inactive,inactive

SMILES,Potency [1],Potency [2],Potency [3],Potency [4],Potency [5],outcome [6],Potency [7],outcome [8],Potency [9],outcome [10]
CC(C)N(C(=O)SCC(Cl)=C(Cl)Cl)C(C)C,inactive,inactive,inactive,inactive,inactive,inactive,inactive,inactive,inactive,inactive
CC(C)(C)c1ccccc1O,inactive,inactive,inactive,inactive,–,–,inactive,inactive,inactive,–
O=P(Oc1ccccc1)(Oc1ccccc1)Oc1ccccc1,24.4 µM (active),inactive,inactive,inactive,–,inactive,inactive,inactive,inactive,inactive
O=[N+]([O-])c1ccc(O)c([N+](=O)[O-])c1,inactive,–,–,–,–,–,–,–,–,–
OCC(O)CO,inactive,inactive,inactive,inactive,inactive,inactive,inactive,inactive,inactive,inactive
Cc1ccc2c(c1N)C(=O)c1ccccc1C2=O,inactive,inactive,inactive,inactive,–,inactive,inactive,–,inactive,–
Cc1cc(Cl)ccc1OCCCC(=O)O,inactive,inactive,inactive,inactive,inactive,inactive,inactive,inactive,inactive,inactive
CC(C)=CC1C(C(=O)OCc2coc(Cc3ccccc3)c2)C1(C)C (configuration not stated),inactive,inactive,inactive,inactive,inactive,inactive,inactive,inactive,inactive,inactive
CN(C)C(=O)Nc1ccc(Cl)cc1,inactive,inactive,inactive,inactive,inactive,inactive,inactive,inactive,inactive,inactive
N#CC(Br)Br,inactive,inactive,inactive,inactive,inactive,inactive,inactive,–,inactive,–
C=C(C)C(=O)OCC1CO1 (configuration not stated),inactive,inactive,inactive,inactive,inactive,inactive,inactive,–,inactive,inactive
Brc1ccc(Oc2cc(Br)c(Br)cc2Br)c(Br)c1,22 µM (active),inactive,inactive,inactive,–,inactive,inactive,inactive,inactive,inactive
O=[N+]([O-])c1cccc2ccccc12,inactive,inactive,inactive,inactive,–,–,inactive,–,inactive,–
O=C(O)CC[N+](=O)[O-],inactive,inactive,inactive,inactive,–,–,inactive,–,inactive,inactive
CCOc1cc(C=O)ccc1O,inactive,inactive,inactive,inactive,–,–,inactive,–,inactive,inactive
COc1ccc(C=O)cc1,inactive,inactive,inactive,inactive,–,–,inactive,inactive,inactive,inactive
O=C(NC(=O)c1c(F)cccc1F)Nc1ccc(Cl)cc1,inactive,inactive,inactive,–,inactive,inactive,inactive,inactive,inactive,inactive
O=C(CCl)c1ccccc1,inactive,inactive,inactive,inactive,–,–,inactive,–,inactive,inactive
Oc1cc(Cl)ccc1Cl,inactive,inactive,inactive,inactive,–,–,inactive,–,inactive,inactive
CCCCN(CC)c1c([N+](=O)[O-])cc(C(F)(F)F)cc1[N+](=O)[O-],inactive,inactive,inactive,inactive,–,–,inactive,inactive,inactive,inactive
Cc1c(COC(=O)[C@@H]2[C@H](/C=C(\Cl)C(F)(F)F)C2(C)C)cccc1-c1ccccc1,inactive,inactive,inactive,–,–,inactive,inactive,inactive,inactive,inactive
C=CCN(CC=C)C(=O)C(Cl)Cl,inactive,inactive,inactive,inactive,–,–,inactive,inactive,inactive,inactive
C=C(C)[C@H]1Cc2c(ccc3c2O[C@@H]2COc4cc(OC)c(OC)cc4[C@@H]2C3=O)O1,inactive,inactive,–,4.9 µM (active) and inactive,0.75 µM (active),inactive,inactive,–,inactive,–
CCc1cccc(CC)c1N(COC)C(=O)CCl,inactive,inactive,inactive,–,inactive,inactive,inactive,inactive,inactive,inactive
